Measured values as given in the supplement of paper PMC11732987, “Enantioselective OTUD7B fragment discovery through chemoproteomics screening and high-throughput optimisation” (Communications Chemistry, 2025).

Legend:
Experiment in all cases: log2 ratio of Biotin-Ahx-Ub-VS probe labelling (fragment/DMSO); higher = less target engagement (more negative = stronger competition), active = hit call of the paper (q ≤ 0.05, log2 ratio ≤ -1)
Conditions in all cases: compound concentration: 200 uM; treatment time: 3 h
USP19 = target: T1, USP19 (UniProt O94966)
T1 sequence (whole entry): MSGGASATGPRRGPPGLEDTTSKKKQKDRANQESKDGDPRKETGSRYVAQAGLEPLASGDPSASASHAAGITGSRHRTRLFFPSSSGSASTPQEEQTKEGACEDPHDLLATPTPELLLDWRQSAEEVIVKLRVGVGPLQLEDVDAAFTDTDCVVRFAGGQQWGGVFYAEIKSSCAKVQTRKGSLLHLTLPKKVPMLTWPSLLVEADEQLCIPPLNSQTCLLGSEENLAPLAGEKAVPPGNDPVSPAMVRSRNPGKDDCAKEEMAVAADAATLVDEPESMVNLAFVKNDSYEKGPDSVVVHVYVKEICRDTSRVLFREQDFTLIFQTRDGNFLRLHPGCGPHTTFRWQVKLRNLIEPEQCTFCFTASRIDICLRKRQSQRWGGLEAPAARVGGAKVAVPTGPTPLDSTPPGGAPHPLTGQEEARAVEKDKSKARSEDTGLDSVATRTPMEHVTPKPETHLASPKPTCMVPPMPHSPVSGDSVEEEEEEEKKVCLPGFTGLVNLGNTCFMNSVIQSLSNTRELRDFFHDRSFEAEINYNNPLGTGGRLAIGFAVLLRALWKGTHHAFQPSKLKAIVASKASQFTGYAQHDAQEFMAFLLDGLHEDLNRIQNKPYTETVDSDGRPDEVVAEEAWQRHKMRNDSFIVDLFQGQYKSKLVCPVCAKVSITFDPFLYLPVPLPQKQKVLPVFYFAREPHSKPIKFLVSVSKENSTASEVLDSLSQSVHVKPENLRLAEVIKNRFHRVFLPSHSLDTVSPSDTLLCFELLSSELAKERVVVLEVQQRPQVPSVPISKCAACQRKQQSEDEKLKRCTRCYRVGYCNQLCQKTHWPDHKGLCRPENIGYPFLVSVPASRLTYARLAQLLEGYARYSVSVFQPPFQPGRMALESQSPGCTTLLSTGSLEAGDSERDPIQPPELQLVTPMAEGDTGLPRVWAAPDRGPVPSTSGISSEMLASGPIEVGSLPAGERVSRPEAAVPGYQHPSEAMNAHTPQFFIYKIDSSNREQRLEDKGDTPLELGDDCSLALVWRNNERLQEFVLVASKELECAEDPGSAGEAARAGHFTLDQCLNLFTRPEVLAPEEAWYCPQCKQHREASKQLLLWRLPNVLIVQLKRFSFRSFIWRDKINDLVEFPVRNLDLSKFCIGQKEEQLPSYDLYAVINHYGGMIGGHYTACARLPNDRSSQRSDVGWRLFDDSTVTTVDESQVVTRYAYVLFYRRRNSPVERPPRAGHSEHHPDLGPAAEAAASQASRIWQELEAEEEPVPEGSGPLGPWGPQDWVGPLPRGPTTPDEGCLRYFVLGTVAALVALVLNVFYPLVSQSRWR
Procedure, shortened: (§1)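 Each value is an average log2 ratio of fragment to vehicle, tested by unpaired t-test. The underlying Spectronaut label-free quantities were global-median-normalised, and only proteins with ≥2 unique peptides were included. Triplicate HEK293T lysate samples (495 µg) were exposed to fragment at 200 µM or vehicle for 3 h, then to Biotin-Ahx-Ub-VS at 0.5 µM final for 1 h, before NeutrAvidin enrichment of labelled DUBs, LysC and trypsin digestion, and diaPASEF LC-MS/MS.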

USP24 = USP24 (UniProt Q9UPU5)
Chain of USP24 (Q9UPU5 whole entry): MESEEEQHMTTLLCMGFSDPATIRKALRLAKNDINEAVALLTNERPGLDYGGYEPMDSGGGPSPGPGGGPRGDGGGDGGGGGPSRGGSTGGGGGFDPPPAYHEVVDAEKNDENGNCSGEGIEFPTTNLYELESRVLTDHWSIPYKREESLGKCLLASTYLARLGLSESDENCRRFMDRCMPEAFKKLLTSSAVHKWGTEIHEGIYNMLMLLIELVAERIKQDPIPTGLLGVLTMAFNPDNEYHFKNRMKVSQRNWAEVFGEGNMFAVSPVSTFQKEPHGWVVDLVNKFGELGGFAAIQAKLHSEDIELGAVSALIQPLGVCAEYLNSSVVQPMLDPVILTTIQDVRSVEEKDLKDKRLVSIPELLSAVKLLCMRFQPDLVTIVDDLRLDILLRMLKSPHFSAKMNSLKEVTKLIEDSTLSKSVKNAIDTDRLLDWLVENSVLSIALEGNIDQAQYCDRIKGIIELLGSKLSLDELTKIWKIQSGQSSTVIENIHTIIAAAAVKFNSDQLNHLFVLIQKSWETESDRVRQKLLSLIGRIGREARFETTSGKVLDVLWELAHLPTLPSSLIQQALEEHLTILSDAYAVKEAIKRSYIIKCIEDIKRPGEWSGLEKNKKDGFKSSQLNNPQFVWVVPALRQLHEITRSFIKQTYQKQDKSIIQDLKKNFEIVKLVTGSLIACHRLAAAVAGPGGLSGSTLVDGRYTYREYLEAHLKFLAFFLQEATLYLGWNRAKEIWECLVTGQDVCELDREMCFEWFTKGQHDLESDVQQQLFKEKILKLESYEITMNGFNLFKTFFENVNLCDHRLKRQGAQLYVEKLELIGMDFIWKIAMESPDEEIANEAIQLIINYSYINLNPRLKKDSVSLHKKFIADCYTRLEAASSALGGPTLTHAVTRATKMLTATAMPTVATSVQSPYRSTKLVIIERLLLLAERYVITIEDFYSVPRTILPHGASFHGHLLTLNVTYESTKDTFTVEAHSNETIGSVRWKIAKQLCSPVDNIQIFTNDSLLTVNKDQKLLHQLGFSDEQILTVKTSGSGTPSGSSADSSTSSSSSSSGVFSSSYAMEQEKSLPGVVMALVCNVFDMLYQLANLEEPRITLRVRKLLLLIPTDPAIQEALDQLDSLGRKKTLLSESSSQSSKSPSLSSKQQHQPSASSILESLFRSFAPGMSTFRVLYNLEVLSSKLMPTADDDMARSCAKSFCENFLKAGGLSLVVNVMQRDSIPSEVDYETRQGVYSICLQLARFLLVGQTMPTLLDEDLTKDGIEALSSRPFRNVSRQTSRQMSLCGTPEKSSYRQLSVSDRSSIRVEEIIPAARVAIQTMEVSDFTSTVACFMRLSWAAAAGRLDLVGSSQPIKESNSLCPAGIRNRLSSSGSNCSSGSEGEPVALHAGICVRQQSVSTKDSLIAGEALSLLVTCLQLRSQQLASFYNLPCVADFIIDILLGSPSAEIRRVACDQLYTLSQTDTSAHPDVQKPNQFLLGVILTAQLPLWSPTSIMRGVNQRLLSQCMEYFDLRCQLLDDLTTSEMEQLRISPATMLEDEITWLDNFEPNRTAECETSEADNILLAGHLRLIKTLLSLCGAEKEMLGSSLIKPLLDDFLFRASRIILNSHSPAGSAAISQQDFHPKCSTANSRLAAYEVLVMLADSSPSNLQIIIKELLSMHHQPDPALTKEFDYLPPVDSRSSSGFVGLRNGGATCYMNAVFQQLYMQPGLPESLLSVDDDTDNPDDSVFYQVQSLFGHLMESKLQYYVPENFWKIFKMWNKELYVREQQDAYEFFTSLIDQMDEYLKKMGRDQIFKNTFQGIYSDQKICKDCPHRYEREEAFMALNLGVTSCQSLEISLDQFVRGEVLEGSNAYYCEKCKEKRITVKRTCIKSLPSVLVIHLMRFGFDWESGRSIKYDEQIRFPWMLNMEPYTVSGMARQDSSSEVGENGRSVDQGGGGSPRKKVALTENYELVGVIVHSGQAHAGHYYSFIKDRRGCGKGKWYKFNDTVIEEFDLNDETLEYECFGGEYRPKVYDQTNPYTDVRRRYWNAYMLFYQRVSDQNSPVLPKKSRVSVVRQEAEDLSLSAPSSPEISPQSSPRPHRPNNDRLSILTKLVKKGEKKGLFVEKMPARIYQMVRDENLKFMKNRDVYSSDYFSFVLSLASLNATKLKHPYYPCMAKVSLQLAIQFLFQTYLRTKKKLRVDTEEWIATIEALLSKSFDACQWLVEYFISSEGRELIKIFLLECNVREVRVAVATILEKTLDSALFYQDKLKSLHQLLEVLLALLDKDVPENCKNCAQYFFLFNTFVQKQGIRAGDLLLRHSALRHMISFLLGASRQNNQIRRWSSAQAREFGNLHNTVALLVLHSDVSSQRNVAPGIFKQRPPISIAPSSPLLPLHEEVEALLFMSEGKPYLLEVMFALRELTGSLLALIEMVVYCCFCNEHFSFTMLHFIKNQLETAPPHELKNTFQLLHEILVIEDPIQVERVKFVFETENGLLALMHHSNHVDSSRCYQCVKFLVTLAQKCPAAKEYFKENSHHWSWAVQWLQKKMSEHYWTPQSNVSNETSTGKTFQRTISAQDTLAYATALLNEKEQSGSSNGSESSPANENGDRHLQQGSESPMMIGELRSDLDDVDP
Procedure, shortened: as §1

USP25 = target: T2, USP25 (UniProt Q9UHP3)
T2 sequence (whole entry): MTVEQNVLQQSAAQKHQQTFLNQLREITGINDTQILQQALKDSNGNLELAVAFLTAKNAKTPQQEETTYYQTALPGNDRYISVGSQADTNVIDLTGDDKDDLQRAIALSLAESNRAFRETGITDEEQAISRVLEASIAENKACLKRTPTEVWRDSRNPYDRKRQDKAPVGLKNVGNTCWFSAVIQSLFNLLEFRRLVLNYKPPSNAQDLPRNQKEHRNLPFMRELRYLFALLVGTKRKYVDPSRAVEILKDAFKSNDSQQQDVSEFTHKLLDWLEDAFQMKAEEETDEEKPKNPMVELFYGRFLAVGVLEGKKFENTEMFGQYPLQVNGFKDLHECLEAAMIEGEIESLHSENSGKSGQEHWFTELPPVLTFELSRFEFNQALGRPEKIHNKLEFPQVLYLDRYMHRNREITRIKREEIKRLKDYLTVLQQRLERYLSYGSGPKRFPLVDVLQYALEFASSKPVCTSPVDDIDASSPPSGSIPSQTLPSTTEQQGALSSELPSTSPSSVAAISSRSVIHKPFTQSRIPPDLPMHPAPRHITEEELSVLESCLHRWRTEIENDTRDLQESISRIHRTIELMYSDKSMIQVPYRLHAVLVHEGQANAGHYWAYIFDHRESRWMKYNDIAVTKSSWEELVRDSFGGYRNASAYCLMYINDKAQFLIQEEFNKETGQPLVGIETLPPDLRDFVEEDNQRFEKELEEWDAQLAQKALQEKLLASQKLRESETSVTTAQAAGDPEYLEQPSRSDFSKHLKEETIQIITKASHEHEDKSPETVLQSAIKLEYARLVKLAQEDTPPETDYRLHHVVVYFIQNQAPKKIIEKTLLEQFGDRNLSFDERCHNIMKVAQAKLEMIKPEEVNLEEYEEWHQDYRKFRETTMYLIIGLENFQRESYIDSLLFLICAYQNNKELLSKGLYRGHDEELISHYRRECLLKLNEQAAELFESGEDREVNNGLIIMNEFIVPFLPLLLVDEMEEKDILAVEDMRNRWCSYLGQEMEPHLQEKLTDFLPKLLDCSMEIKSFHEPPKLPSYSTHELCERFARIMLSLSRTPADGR
Procedure, shortened: as §1

USP28 = target: T3, USP28 (UniProt Q96RU2)
T3 sequence (whole entry): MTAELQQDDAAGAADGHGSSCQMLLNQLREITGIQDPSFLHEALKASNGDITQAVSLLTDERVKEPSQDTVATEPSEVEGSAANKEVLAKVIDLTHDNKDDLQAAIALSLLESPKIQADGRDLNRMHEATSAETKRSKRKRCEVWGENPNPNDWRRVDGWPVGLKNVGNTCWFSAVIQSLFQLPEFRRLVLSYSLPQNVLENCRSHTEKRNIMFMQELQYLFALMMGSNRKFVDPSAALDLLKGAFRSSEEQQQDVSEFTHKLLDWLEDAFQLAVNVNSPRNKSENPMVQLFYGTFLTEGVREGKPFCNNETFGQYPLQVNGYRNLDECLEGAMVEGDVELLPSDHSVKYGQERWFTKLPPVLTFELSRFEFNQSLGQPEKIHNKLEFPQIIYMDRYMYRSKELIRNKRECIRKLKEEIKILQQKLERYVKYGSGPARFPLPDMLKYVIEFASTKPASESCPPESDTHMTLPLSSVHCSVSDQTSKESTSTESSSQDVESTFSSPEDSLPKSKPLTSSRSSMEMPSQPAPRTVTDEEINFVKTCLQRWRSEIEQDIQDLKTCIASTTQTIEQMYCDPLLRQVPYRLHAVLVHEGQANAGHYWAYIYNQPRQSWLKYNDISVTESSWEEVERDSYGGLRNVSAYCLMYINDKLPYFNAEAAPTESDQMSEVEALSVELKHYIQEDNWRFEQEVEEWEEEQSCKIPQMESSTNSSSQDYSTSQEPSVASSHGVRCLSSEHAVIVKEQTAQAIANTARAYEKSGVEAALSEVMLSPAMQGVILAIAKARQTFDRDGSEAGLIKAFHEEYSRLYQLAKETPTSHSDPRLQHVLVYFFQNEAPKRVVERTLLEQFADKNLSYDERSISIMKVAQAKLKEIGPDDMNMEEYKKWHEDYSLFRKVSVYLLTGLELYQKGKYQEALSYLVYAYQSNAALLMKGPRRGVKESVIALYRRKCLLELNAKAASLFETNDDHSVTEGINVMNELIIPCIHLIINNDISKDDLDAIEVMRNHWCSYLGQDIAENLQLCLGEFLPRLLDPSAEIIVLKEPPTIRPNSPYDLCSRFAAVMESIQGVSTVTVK
Procedure, shortened: as §1

Measured: log2 ratio of Biotin-Ahx-Ub-VS probe labelling

Cc1noc(C)c1CNC(=O)CCl
inactive: USP19 -0.666 | USP24 -0.8 | USP25 -0.554 | USP28 -0.971
